# According to publication PMC7862700, “An all-to-all approach to the identification of sequence-specific readers for epigenetic DNA modifications on cytosine”:
# Columns and labels:
# Experiment in all cases: DAPPL (digital affinity profiling via proximity ligation, sequencing); 10 mM Tris-HCl pH 7.5, 50 mM NaCl, 1 mM DTT, 4% glycerol, room temperature, 30 min; GST-TFs on glutathione beads, 16-mer random dsDNA library, 0.1% formaldehyde crosslink after washing; high values mean tight binding
# FLI1 = target: T1, FLI1 (Homo sapiens, UniProt Q01543 1-452); conditions: protein: recombinant; tags: N-terminal GST; dsDNA, one strand shown
# T1 sequence: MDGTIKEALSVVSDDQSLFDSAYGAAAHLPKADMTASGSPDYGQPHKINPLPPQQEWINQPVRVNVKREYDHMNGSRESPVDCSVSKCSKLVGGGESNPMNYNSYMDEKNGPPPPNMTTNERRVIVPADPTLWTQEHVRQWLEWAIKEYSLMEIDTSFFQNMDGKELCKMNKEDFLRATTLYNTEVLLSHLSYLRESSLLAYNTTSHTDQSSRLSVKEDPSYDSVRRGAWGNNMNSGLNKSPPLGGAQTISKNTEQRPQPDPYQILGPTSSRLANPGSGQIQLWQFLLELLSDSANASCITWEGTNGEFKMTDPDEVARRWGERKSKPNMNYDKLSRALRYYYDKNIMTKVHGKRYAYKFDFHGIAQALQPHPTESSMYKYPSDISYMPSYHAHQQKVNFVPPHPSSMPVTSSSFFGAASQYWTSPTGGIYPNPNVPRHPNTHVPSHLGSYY
# In short: (§1)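 The binding signal reported is, for every hexamer, its read frequency for a factor over its read frequency for the tag-only sample. Reads came from pools of yeast-expressed, GST-fused human transcription factors on glutathione beads, barcoded with DNA and mixed with that sample, which were incubated with 200 nmole of a random double-stranded 16-mer DNA library in Tris/NaCl/DTT/glycerol buffer at room temperature for 30 min. After washing, the pools were crosslinked with 0.1% formaldehyde, proximity-ligated with BsaI/T4 ligase for 1 h at 37 °C, PCR-amplified and sequenced on an Illumina NextSeq500.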
# ELK1 = target: T2, ELK1 (Homo sapiens, UniProt P19419 1-428); conditions: protein: recombinant; tags: N-terminal GST; dsDNA, one strand shown
# T2 sequence: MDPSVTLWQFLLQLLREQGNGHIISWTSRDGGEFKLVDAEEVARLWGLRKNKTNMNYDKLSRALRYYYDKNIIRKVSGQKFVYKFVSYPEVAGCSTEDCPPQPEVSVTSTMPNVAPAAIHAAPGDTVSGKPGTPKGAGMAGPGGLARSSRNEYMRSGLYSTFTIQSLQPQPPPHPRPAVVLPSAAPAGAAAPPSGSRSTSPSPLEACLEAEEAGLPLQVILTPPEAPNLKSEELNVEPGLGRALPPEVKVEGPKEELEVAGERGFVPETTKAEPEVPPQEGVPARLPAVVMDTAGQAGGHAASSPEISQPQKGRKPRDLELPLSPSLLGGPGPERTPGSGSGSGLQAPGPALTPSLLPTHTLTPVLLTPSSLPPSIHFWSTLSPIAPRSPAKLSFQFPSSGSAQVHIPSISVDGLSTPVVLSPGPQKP
# In short: as §1
# GABPA = target: T3, GABPA (Homo sapiens, UniProt Q06546 1-454); conditions: protein: recombinant; tags: N-terminal GST; dsDNA, one strand shown
# T3 sequence: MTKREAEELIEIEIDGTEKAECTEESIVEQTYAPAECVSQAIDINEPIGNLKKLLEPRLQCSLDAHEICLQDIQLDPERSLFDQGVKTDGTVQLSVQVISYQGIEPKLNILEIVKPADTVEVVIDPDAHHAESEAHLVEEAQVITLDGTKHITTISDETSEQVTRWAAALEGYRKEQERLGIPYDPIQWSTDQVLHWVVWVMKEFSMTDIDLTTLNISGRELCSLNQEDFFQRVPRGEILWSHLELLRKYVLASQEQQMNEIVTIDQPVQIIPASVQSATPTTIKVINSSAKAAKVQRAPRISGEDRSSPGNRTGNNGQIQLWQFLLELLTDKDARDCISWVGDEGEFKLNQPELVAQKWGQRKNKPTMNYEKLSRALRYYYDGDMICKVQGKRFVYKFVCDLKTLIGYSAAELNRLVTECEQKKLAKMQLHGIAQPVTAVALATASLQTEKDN
# In short: as §1
# ERG = target: T4, ERG (Homo sapiens, UniProt P11308 1-479); conditions: protein: recombinant; tags: N-terminal GST; dsDNA, one strand shown
# T4 sequence: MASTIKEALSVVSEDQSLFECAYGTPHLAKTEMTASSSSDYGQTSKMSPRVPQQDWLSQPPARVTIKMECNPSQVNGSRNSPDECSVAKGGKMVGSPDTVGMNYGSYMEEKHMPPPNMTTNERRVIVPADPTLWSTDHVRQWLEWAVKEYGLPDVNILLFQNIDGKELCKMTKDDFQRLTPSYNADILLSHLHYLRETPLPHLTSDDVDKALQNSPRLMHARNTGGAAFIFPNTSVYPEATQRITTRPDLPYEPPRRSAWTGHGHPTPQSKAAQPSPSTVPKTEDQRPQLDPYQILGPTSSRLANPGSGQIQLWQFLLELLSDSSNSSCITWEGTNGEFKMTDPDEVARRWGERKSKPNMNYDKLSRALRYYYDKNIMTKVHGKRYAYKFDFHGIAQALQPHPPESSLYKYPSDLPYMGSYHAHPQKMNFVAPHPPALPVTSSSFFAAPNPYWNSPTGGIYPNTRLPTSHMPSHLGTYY
# In short: as §1
# ELF1 = ELF1 (Homo sapiens, UniProt P32519 1-619); conditions: protein: recombinant; tags: N-terminal GST; dsDNA, one strand shown
# In short: as §1
# EHF = target: T5, EHF (Homo sapiens, UniProt Q9NZC4 1-300); conditions: protein: recombinant; tags: N-terminal GST; dsDNA, one strand shown
# T5 sequence: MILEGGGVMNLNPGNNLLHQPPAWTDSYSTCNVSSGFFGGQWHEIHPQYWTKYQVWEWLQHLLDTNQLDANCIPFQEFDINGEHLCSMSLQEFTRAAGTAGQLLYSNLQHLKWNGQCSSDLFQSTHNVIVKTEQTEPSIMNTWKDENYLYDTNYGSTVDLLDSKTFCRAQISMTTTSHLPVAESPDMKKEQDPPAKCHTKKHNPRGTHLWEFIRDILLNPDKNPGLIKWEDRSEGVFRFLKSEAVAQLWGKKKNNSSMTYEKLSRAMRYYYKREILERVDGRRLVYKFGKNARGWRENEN
# In short: as §1
# SPI1 = SPI1 (Homo sapiens, UniProt P17947 1-270); conditions: protein: recombinant; tags: N-terminal GST; dsDNA, one strand shown
# In short: as §1
# SPIB = SPIB (Homo sapiens, UniProt Q01892 1-262); conditions: protein: recombinant; tags: N-terminal GST; dsDNA, one strand shown
# In short: as §1
# ELK3 = target: T6, ELK3 (Homo sapiens, UniProt P41970 1-407); conditions: protein: recombinant; tags: N-terminal GST; dsDNA, one strand shown
# T6 sequence: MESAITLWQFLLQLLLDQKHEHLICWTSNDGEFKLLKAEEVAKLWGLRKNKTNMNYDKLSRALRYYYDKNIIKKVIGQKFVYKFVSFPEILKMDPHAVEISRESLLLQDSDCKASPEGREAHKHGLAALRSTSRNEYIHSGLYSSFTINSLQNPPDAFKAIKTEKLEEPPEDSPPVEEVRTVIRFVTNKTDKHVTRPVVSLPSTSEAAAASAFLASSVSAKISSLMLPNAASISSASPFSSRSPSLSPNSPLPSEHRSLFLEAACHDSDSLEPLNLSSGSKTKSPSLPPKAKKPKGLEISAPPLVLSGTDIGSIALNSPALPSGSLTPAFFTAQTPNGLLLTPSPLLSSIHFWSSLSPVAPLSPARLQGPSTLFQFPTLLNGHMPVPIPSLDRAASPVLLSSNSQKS
# In short: as §1
# FEV = target: T7, FEV (Homo sapiens, UniProt Q99581 1-238); conditions: protein: recombinant; tags: N-terminal GST; dsDNA, one strand shown
# T7 sequence: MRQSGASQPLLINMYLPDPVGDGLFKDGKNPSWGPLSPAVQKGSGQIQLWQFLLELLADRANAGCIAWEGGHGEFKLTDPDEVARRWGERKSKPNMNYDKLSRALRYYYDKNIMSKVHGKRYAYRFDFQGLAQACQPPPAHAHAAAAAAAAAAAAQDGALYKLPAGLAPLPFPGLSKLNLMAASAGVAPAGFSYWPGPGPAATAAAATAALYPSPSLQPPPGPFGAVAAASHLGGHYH
# In short: as §1
# ETV5 = ETV5 (Homo sapiens, UniProt P41161 1-510); conditions: protein: recombinant; tags: N-terminal GST; dsDNA, one strand shown
# In short: as §1
# HSF1 = HSF1 (Homo sapiens, UniProt Q00613 1-529); conditions: protein: recombinant; tags: N-terminal GST; chain copies: 3; dsDNA, one strand shown
# In short: as §1
# SPIC = target: T8, SPIC (Homo sapiens, UniProt Q8N5J4 1-248); conditions: protein: recombinant; tags: N-terminal GST; dsDNA, one strand shown
# T8 sequence: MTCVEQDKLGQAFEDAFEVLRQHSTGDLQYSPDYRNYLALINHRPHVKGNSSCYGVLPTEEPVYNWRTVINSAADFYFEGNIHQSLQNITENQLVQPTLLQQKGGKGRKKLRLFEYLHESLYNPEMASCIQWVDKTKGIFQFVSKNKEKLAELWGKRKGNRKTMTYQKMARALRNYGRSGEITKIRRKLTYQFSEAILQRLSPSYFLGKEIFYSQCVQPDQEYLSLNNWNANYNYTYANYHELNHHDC
# In short: as §1
# ELF4 = ELF4 (Homo sapiens, UniProt Q99607 1-663); conditions: protein: recombinant; tags: N-terminal GST; dsDNA, one strand shown
# In short: as §1
# ELK4 = target: T9, ELK4 (Homo sapiens, UniProt P28324-2 1-405); conditions: protein: recombinant; tags: N-terminal GST; dsDNA, one strand shown
# T9 sequence: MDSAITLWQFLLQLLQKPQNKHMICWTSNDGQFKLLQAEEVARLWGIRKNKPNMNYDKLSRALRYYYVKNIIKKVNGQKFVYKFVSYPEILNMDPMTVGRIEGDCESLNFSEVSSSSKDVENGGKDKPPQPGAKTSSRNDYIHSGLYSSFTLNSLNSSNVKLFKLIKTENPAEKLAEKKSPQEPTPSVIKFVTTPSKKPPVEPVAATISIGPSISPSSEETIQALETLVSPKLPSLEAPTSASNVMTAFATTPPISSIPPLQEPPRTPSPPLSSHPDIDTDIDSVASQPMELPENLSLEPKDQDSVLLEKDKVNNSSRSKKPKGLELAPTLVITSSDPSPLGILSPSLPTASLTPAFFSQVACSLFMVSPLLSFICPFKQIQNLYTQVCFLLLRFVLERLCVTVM
# In short: as §1
# ETV2 = target: T10, ETV2 (Homo sapiens, UniProt O00321 1-342); conditions: protein: recombinant; tags: N-terminal GST; dsDNA, one strand shown
# T10 sequence: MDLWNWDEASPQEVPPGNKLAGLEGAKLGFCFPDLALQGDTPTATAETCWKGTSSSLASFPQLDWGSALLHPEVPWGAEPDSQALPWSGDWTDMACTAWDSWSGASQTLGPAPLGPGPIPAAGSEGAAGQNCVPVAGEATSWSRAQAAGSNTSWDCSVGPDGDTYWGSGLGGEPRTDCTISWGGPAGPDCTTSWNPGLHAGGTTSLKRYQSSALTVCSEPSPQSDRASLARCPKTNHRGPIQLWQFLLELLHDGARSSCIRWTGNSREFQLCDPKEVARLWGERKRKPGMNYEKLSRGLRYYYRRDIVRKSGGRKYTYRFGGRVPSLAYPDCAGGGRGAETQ
# In short: as §1
# ELF3 = target: T11, ELF3 (Homo sapiens, UniProt P78545 1-371); conditions: protein: recombinant; tags: N-terminal GST; dsDNA, one strand shown
# T11 sequence: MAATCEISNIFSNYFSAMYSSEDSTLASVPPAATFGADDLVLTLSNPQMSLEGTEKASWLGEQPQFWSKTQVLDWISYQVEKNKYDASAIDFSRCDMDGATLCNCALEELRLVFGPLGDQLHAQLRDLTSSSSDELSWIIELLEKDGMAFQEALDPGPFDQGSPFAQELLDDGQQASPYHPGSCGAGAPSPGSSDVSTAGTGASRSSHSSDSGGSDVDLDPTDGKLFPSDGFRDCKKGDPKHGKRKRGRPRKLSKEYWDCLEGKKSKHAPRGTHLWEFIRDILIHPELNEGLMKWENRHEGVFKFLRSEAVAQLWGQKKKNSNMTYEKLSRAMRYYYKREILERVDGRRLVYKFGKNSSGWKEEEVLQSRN
# In short: as §1
# CRX = CRX (Homo sapiens, UniProt O43186 1-299); conditions: protein: recombinant; tags: N-terminal GST; dsDNA, one strand shown
# In short: as §1
# ETV1 = ETV1 (Homo sapiens, UniProt P50549 1-477); conditions: protein: recombinant; tags: N-terminal GST; dsDNA, one strand shown
# In short: as §1
# SPIB, sequence (Q01892 whole entry): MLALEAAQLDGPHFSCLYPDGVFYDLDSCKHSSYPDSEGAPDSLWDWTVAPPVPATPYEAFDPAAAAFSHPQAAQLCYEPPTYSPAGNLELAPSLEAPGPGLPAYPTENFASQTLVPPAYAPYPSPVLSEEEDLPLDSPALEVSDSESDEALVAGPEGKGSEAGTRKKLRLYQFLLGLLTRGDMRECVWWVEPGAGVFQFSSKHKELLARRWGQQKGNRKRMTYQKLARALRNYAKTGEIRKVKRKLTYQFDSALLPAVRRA
# CRX, sequence (O43186 whole entry): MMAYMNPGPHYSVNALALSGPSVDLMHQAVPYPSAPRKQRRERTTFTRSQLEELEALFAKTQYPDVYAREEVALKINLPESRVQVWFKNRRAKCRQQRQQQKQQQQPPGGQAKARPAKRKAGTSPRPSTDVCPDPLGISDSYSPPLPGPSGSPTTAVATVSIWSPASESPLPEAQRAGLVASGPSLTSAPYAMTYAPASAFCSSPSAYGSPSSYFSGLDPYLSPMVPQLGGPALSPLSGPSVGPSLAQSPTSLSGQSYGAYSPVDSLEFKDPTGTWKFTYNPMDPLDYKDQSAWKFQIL
# HSF1, sequence (Q00613 whole entry): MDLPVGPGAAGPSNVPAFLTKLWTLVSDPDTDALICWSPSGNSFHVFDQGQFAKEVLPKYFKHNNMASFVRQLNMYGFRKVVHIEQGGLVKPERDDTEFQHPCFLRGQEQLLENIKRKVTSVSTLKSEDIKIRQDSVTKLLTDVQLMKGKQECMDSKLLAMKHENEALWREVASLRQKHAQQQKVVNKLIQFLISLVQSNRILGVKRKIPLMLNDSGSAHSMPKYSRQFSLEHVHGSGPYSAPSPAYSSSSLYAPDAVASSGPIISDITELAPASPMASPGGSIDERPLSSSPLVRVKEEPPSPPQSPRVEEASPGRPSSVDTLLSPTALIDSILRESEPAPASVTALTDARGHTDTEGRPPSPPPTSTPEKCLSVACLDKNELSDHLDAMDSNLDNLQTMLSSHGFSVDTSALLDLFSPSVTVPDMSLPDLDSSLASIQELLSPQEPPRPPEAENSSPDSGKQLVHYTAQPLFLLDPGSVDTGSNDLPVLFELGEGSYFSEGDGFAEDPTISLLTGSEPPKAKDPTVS
# ETV5, sequence (P41161 whole entry): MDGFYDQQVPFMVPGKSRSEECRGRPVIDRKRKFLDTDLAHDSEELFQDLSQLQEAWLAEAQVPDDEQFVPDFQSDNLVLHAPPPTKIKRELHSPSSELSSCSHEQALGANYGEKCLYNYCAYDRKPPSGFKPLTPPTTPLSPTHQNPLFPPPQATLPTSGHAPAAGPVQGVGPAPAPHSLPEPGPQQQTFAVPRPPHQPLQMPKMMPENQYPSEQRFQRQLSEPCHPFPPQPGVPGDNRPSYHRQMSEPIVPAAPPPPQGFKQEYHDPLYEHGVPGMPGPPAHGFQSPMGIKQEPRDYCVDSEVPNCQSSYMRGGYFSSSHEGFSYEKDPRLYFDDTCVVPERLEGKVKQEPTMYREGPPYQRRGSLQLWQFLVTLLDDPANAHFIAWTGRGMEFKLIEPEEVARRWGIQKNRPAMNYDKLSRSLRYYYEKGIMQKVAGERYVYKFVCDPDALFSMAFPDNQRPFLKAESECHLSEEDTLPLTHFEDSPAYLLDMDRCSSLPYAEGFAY
# ELF1, sequence (P32519 whole entry): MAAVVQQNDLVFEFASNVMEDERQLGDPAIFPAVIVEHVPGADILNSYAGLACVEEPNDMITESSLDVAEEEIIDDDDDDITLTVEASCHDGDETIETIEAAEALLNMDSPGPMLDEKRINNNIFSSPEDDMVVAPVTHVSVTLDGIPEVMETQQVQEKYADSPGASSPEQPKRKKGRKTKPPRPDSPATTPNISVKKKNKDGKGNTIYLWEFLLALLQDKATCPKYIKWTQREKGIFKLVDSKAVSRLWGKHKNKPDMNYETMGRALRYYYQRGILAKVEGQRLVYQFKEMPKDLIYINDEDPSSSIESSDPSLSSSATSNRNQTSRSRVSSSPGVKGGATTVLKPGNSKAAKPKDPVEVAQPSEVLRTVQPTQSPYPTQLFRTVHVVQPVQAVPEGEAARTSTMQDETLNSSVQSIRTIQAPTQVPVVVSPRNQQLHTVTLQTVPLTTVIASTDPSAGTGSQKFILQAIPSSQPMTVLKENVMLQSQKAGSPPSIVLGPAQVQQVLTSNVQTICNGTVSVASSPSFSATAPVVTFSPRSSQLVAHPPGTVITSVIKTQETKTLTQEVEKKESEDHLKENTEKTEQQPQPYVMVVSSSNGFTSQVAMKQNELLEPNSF
# ETV1, sequence (P50549 whole entry): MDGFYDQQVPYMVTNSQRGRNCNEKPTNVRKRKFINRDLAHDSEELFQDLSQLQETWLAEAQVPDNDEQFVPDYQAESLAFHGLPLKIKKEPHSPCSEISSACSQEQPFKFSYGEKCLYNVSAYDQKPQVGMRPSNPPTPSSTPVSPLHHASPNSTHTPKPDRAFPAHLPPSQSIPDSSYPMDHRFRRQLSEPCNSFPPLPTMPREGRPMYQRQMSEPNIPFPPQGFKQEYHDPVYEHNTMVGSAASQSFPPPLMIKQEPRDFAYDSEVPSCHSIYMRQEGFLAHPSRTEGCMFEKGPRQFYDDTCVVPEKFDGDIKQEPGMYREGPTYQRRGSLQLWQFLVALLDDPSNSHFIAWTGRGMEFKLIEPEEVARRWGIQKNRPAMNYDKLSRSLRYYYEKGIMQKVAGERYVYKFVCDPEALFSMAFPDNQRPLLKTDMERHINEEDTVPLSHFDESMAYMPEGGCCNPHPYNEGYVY
# ELF4, sequence (Q99607 whole entry): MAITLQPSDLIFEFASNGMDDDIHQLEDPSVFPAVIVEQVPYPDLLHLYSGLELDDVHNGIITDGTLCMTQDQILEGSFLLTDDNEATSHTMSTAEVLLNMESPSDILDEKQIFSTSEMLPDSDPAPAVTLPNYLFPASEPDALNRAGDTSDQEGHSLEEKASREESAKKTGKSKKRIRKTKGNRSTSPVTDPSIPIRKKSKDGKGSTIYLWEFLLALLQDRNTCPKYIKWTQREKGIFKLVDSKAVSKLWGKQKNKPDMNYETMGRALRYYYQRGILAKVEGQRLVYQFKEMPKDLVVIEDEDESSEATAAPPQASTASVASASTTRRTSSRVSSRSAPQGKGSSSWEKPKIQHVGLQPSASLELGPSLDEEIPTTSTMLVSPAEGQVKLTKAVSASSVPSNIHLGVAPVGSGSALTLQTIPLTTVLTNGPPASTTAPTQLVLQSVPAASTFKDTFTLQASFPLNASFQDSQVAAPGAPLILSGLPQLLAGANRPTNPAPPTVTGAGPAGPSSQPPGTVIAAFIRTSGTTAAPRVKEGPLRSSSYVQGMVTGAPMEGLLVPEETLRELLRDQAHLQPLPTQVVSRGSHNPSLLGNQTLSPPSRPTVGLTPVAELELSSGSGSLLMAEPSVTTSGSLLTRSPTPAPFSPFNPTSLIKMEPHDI
sequence,measurement,setting,value
CTTTCA,binding signal,FLI1,"1.45 fold enrichment (6-mer frequency, TF over GST control)"
same,binding signal,ELK1,"1.32 fold enrichment (6-mer frequency, TF over GST control)"
same,binding signal,GABPA,"1.46 fold enrichment (6-mer frequency, TF over GST control)"
same,binding signal,ERG,"1.23 fold enrichment (6-mer frequency, TF over GST control)"
same,binding signal,ELF1,"1.41 fold enrichment (6-mer frequency, TF over GST control)"
same,binding signal,EHF,"1.3 fold enrichment (6-mer frequency, TF over GST control)"
same,binding signal,SPI1,"1.45 fold enrichment (6-mer frequency, TF over GST control)"
same,binding signal,SPIB,"1.28 fold enrichment (6-mer frequency, TF over GST control)"
same,binding signal,ELK3,"1.36 fold enrichment (6-mer frequency, TF over GST control)"
same,binding signal,FEV,"1.31 fold enrichment (6-mer frequency, TF over GST control)"
same,binding signal,ETV5,"1.26 fold enrichment (6-mer frequency, TF over GST control)"
same,binding signal,HSF1,"1.28 fold enrichment (6-mer frequency, TF over GST control)"
same,binding signal,SPIC,"1.37 fold enrichment (6-mer frequency, TF over GST control)"
same,binding signal,ELF4,"1.44 fold enrichment (6-mer frequency, TF over GST control)"
same,binding signal,ELK4,"1.54 fold enrichment (6-mer frequency, TF over GST control)"
same,binding signal,ETV2,"1.42 fold enrichment (6-mer frequency, TF over GST control)"
same,binding signal,ELF3,"1.18 fold enrichment (6-mer frequency, TF over GST control)"
same,binding signal,CRX,"1.25 fold enrichment (6-mer frequency, TF over GST control)"
same,binding signal,ETV1,"1.45 fold enrichment (6-mer frequency, TF over GST control)"
